# DT40 TDP1 no CPT – qHTS for Inhibitors of human tyrosyl-DNA phosphodiesterase 1 (TDP1): qHTS in cells in absence of CPT; DT40 Tdp1-/- hTDP1 cells, no CPT, ATP luminescence, 48 h; Potency, µM (series often up to 46.2 µM), without a hit: at the top dose activity change, negative = growth inhibition, hits mostly inhibitors; 420,000 tested, 15% active; note: potency is the fitted concentration of half-maximal effect; % is set by controls: 0 for no effect and ±100 for the full control effect; nearly all actives have a fitted effect of over 55% in size
#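 Growth of hTDP1-complemented DT40 Tdp1-knockout cells is measured by ATP luminescence after at least 48 hr compound exposure at 37 °C, with DMSO substituting for the 20 nM CPT used in the parallel screen.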
# IL1B secr inh – qHTS for Inhibitors of Inflammasome Signaling: IL-1-beta AlphaLISA Primary Screen. THP-1 LPS/ATP IL-1B secretion, AlphaLISA, 16 h; stronger effect = lower value. activity change, % at 57.5 µM. 360,000 tested, 4.7% active. AID 743279, 2014; in the data active = activity change below about -50%; inconclusive = mostly about -30% to -49%; note: % is set by controls: 0 for no effect and ±100 for the full control effect
#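 THP-1 cells pretreated 1 hr with compounds (up to 57.5 uM final), then stimulated with LPS (250 ng/mL final) plus ATP (1.25 mM final); secreted IL-1B measured by AlphaLISA after 16 hr, decreased signal indicating inhibition.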
# MCF10A rerep – A quantitative high throughput screen for small molecules that induce DNA re-replication in MCF 10a normal breast cells; MCF 10A DNA re-replication, Hoechst nuclear intensity, 48 h; Potency, µM (doses to about 46.1 µM), inactives show at the highest dose activity, positive = re-replication, hits mostly activators; 350,000 tested, 2.9% active; AID 624296, 2012; note: potency is the fitted concentration of half-maximal effect; % of control where 0% means no effect; nearly all actives have a fitted effect of over 50% in size
# SW480 rereplic – A quantitative high throughput screen for small molecules that induce DNA re-replication in SW480 colon adenocarcinoma cells. Potency, µM (highest dose often 46.1 µM), for inactives: at the top dose re-replication activation, actives largely listed as activators. SW480 DNA re-replication, Hoechst DNA content imaging, 48 h. 340,000 tested, 1.8% active; note: potency is the fitted concentration of half-maximal effect; % of control where 0% means no effect; nearly all actives have a fitted effect of over 55% in size
#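 Hoechst fluorescence of nuclei (405 nm excitation, 500-530 nm emission) measured by plate-scanning imager after 48 hr compound exposure at 37 C; re-replication scored as increased number of nuclei with elevated intensity.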
# TDP1 cell CPT – qHTS for Inhibitors of human tyrosyl-DNA phosphodiesterase 1 (TDP1): qHTS in cells in presence of CPT; chicken DT40 Tdp1-/-;hTDP1 cells + 20 nM CPT, ATP luminescence, 48 h; Potency, µM (doses to about 46.2 µM), for the others: at the highest dose activity change, negative = growth inhibition, usual class: inhibitors; 420,000 tested, 12% active; AID 686979, 2013; note: potency is the fitted concentration of half-maximal effect; % is set by controls: 0 for no effect and ±100 for the full control effect; nearly all actives have a fitted effect of over 55% in size
#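 Chicken DT40 Tdp1-/- cells complemented with human TDP1, 400 cells/well, exposed to compounds plus 20 nM camptothecin for at least 48 h at 37 C; viability read as ATP content by CellTiter-Glo luminescence.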
# Chronic BCR inh – qHTS Assay to Find Inhibitors of Chronic Active B-Cell Receptor Signaling; ABC-DLBCL IkBa-CBG/CBR reporter, luminescence ratio, 4 h; Potency, µM (doses to about 46.1 µM), without a hit: at the top dose activity change, negative = inhibition, usual class: inhibitors; 340,000 tested, 0.05% active; active = well fitted inhibition curve with a large enough effect in the signal ratio, with a control signal flat, not every such curve was filed as active; inconclusive = small, poorly fitted or top-dose-only effect, or effect the other way, or a change in a side signal; the % refers to the signal ratio;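 note: potency is the fitted concentration of half-maximal effect; plate controls were basal doxycycline-induced cells for no effect and cells given 10 µM MG132 for full effect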
#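 Concentration-response series (up to 46 uM) were applied to TMD8 dual-reporter cells for 4 h at 37C with doxycycline. Green/red ratio, after filter-overlap correction, defined %Activity; red signal alone was normalised to basal cells and zero luminescence.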
# Starred values were filed as active, the others as inactive; ? = inconclusive; / = not tested or not shown; [ ] = dose if it differs, or a comment. A selection: hits, their analogues and other compounds. The true share with any hit is near 19%. Unless noted, calls come from the whole dose curve; as a rule, active = well fitted curve in the direction sought with a large enough effect; inconclusive = small, poorly fitted or top-dose-only effect, or another doubt; inactive = no such curve, though single readings can be large; an effect the other way counts as inactive or inconclusive.
SMILES,DT40 TDP1 no CPT,IL1B secr inh,MCF10A rerep,SW480 rereplic,TDP1 cell CPT,Chronic BCR inh
CCNC(=O)C1CCCN1S(=O)(=O)c1ccc(C)cc1 (centres undefined),-6%,0,21µM*,0%,2%,0%
COCCNC(=S)N1CCC(NC(=O)c2ccco2)CC1,-5%,-19,-1%,-1%,12%,1%
Cc1ccc(CNC(=O)C2CCCN(S(=O)(=O)c3ccc4c(c3)oc(=O)n4C)C2)cc1 (centres undefined),?,/,/,/,-10%,/
CCCN1Cc2cccc(C(=O)Nc3ccccc3C(=O)OC)c2C1=O,16µM*,/,/,/,23µM*,/
CC1CCN(C(=O)CSc2nc3ccccc3nc2Cc2ccccc2)CC1,10µM*,/,/,/,15µM*,/
CC(=O)c1ccc(N2CCN(C(=O)c3ccc(-c4ccccc4)cc3)CC2)cc1,13µM*,3,?,-10%,?,9%
Cc1noc(/C=C/c2ccccc2F)c1S(=O)(=O)N1CCC(C(=O)Nc2ccc(C#N)cc2)CC1,8.2µM*,/,/,/,12µM*,/
COc1cccc(C(=O)N2CCc3cc(OC)c(OC)cc3C2COc2ccc3c(C)cc(=O)oc3c2)c1 (centres undefined),10µM*,/,/,/,?,/
CCc1ccc(NC(=O)N2CCN(c3nnc(C)c4c(C)n(-c5ccc(Cl)cc5)nc34)CC2)cc1,23µM*,/,/,/,?,/
NC(=O)[C@H]1CC2(CC(c3cccc(NC(=O)COc4ccc(Cl)cc4)c3)=NO2)CN1C(=O)CC(c1ccccc1)c1ccccc1 (some centres undefined),?,?,?,-2%[9.22 µM],?,?
CCCCNC(=O)[C@@H]1CC=C[C@@H]2CCN(CCCC)C(=O)[C@@H]21,?,/,/,/,-16%,/
Cc1cccc(-c2oc3ccc(-c4ccc5c(c4)OCO5)cc3c2C(=O)OCc2ccc(O)cc2)c1,?,14,?,-5%,16µM*,4%
O=C(O)c1cccc(-c2ccccc2)c1O,11%,34,-26%,-14%,9%,/
Cc1ccc(S(=O)(=O)N2CCCC2C(=O)O)s1 (centres undefined),-16%,0,-5%,0%,-9%,9%
Nc1ccc2c(c1)C=C/C2=C\c1ccccc1,?,/,/,/,3%,/
O=C(O)C1CCc2nc(NCc3ccccc3)nc(NCc3ccccc3)c2C1 (centres undefined),-11%,-3,5%,8%,-20%,/
CC(=O)C1=CCC(c2ccccc2)N(Cc2ccccc2)C1 (centres undefined),15µM*,-112*,/,/,?,/
COCCN(Cc1cc2cc(C)c(C)cc2nc1Cl)C(=O)Nc1ccccc1,?,4,-9%,2%,?,-6%
COc1ccc2sc(/C=C/c3ccccc3O)[n+](C)c2c1,15µM*,?,4%,24%,23µM*,-4%
O=C(CSc1ccc(-c2ccco2)nn1)Nc1ccc(F)cc1F,?,41,11%,0%,?,-3%
CCCn1c(=O)c(C(=O)N/N=C/c2ccccc2F)c(O)c2ccccc21,20%,0,5%,?,17%,?
O=C(NCCc1nc2ccccc2[nH]1)/C(=C/c1ccc2c(c1)OCO2)NC(=O)c1ccccc1Cl,?,-84*,3%,5%,?,-19%
COCC1CCCN(C(=O)c2ccc3oc(Cc4ccc(Cl)cc4)nc3c2)C1 (centres undefined),8.2µM*,-10,6%,-3%,23µM*,9%
Cc1ccc(S(=O)(=O)c2nnn3c2nc(N(C)Cc2ccccc2)c2cc(Cl)ccc23)cc1C,12µM*,/,/,/,13µM*,/
Cc1ccc(CN2CCCN(Cc3cc(C)ccc3C)S2(=O)=O)cc1,13%,14,-4%,-10%,-12%,-4%
SMILES,DT40 TDP1 no CPT,IL1B secr inh,MCF10A rerep,SW480 rereplic,TDP1 cell CPT,Chronic BCR inh
CCCCC(C(=O)NC1CCCC1)N(Cc1ccco1)C(=O)Cn1nnc(-c2ccc(F)cc2)n1 (centres undefined),23µM*,?,?,2%,23µM*,?
CCCC(=O)OCC1CN(Cc2ccco2)S(=O)(=O)c2c(F)cccc2O1 (centres undefined),-19%,3,2%,0%,?,/
CC1CCCN(c2ccc(C(=O)NCc3ccco3)cc2[N+](=O)[O-])C1 (centres undefined),?,-61*,?,-2%,2%,?
CC1CN(C(=O)c2ccc(COc3ccc(C(C)C)cc3)o2)CC(C)O1 (centres undefined),21µM*,-6,?,1%,16µM*,-9%
COc1ccccc1C1=NNC(=Nc2cccc(S(=O)(=O)N(C)C)c2)SC1,?,-72*,12%,?,?,?
CC(=O)Nc1ccc(NC(=O)C(C)OC(=O)c2ccc3[nH]c(C)c(C)c3c2)cc1 (centres undefined),-16%,35,20%,?,4%,4%
[O-][n+]1cccc(CO)c1,1%,/,-1%,-3%,22%,/
CC(C)OC(=O)N(C)C[C@H]1OCc2cnnn2CCCC(=O)N([C@H](C)CO)C[C@H]1C,2%,-12,/,/,-15%,/
CCOCCc1nn2c(=O)cc(CSCC(=O)Nc3cc(C)cc(C)c3)nc2s1,1%,6,-1%,-1%,12%,-6%
COc1ccc([C@H]2C[C@@H](O)C[C@@H](CCn3cc(-c4ccccc4)nn3)O2)cc1,-18%,55,/,/,-21%,/
O=c1[nH]c(/C=C/c2cccc3ccccc23)nc2ccccc12,?,23,?,?,?,8%
Cc1ccc2[nH]c3c(=O)n(CCN4CCNCC4)cnc3c2c1,-14%,15,?,0%,-2%,5%
COc1ccc(CCNC(=O)C2CCCN(C(=O)N(C)C)C2)c(OC)c1 (centres undefined),-5%,6,3%,-1%,-6%,4%
N#C/C(C(N)=O)=C1/SC=C(c2ccccc2)N1c1ccccc1,18µM*,-7,2%,-16%,?,-24%
O=C(Cc1cccs1)NCc1ccc(F)cc1,0%,-1,4%,-4%,8%,20%

# Screening data deposited in PubChem by National Center for Advancing Translational Sciences (NCATS).
